HT1080 IDH1KD tx: qHTS for induction of synthetic lethality in tumor cells producing 2HG: qHTS for the HT-1080-IDH1KD cell line; 360,000 compounds, 2% hits; HT-1080 IDH1 knockdown viability, ATP luminescence, 48 h; AID 686971, 2013; Potency, µM (titrated, usually from 46.1 µM), without a hit: at the highest dose activity, negative = toxicity, most hits filed as cytotoxic;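 further: 0% = DMSO wells and -100% = cell-free medium wells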
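Knockdown cells (IDH1KD HT-1080) received compounds 2 h after plating at 750 cells/well and were kept 48 h at 37 °C in 5% FBS RPMI. A CellTiter-Glo luminescence read gave % activity for curve fitting.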
HT1080NT lethal: qHTS for induction of synthetic lethality in tumor cells producing 2HG: qHTS for the HT-1080-NT fibrosarcoma cell line. HT-1080-NT fibrosarcoma viability, CellTiter-Glo ATP luminescence, 48 h. Potency, µM (top dose mostly 46.1 µM), inactives show at the top dose activity, negative = less viability, most hits filed as cytotoxic. 360,000 compounds, 1.6% hits. AID 686970, 2013;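 further: NT is the 2HG producing partner of a matched IDH1 knockdown line; 0% = DMSO-treated cells and -100% = media-only wells without cells; nearly all actives have a fitted effect of over 55% in size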
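Fibrosarcoma NT cells, 750 per well in 5% FBS RPMI, were exposed to compound for 48 hours. Viability: CellTiter-Glo luminescence.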
KB-V1 cytotox: qHTS assay for MDR1-selective chemotherapeutics: Primary screen using the drug-selected MDR subline cells KB-V1; 400,000 compounds, 3.4% hits; KB-V1 MDR cells viability, CellTiter-Glo, 72 h; Potency, µM (highest dose often 46.1 µM), actives largely listed as cytotoxic; further: on the % scale 0 is the no-effect control and ±100 the full control effect; nearly all actives have a fitted effect of over 60% in size
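KB-V1, DMEM (no phenol red) + 10% FBS; cpd pin-transferred, titration series; 72 h, 37 degrees C; CellTiter-Glo, luminescence. Data normalized, curve-fit.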
KB-3-1 cytotox: qHTS assay for MDR1-selective chemotherapeutics: Primary screen using the parental adenocarcinoma cell KB-3-1; KB-3-1 viability, CellTiter-Glo ATP luminescence, 72 h; Potency, µM (highest dose often 46.1 µM), usual class: cytotoxic; 400,000 compounds, 1.4% hits; further: on the % scale 0 is the no-effect control and ±100 the full control effect; nearly all actives have a fitted effect of over 60% in size
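Cytotoxicity measured as CellTiter-Glo luminescence after 72 h at 37 C. Compound titrations were pinned onto drug-naive KB-3-1 parental adenocarcinoma cells grown in DMEM with 10% FBS, and normalized data fitted to concentration-response curves.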
HepG2 viability: qHTS for Inhibitors of TGF-b: Cytotox Counterscreen | HepG2 CAGA-GFP viability, ATP luminescence, 18 h | Potency, µM (top dose mostly 46.1 µM), for the others: at the highest dose activity change, negative = cytotoxicity, usual class: cytotoxic | 410,000 compounds, 0.76% hits
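CellTiter-Glo luminescence gave cytotoxicity after 18 hours at 37 degrees C. The cells were HepG2 CAGA-GFP in 1% FBS DMEM, stimulated with 500 pg/mL TGF-beta after compound addition. %Activity was normalised to no-cell wells (complete cell-killing) and DMSO (no toxicity), and curves were fitted and classified.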
TGFb inhibitor: qHTS for Inhibitors of TGF-b; HepG2 CAGA-GFP TGF-b/SMAD3 reporter, GFP fluorescence, 18 h; TGF-beta stimulated, 500 pg/mL final; Potency, µM (titrated, usually from 46.1 µM), for inactives: at the highest dose activity, negative = inhibition, actives largely listed as inhibitors; 410,000 compounds, 1.2% hits; AID 588855, 2011; further: on the % scale 0 is the no-effect control and ±100 the full control effect; nearly all actives have a fitted effect of over 65% in size
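HEPG2 CAGA-GFP cells (1000/well, DMEM with 1% FBS) were pre-incubated 2 h at 37 degrees C, given compound by pin tool, then stimulated with TGF-beta at 500 pg/mL final for 18 h before per-cell GFP fluorescence imaging.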
* hit, by the source's call; i = inactive; ? = inconclusive; / = no result shown. Rows were chosen to be rich in hits. Some 6.6% of all compounds tested hit in one or more screens of this group. The call rests on the fitted dose curve; in most records, active means well fitted curve in the direction sought with a large enough effect; inconclusive means small, poorly fitted or top-dose-only effect, or another doubt; inactive means no such curve, though single readings can be large; an effect the other way counts as inactive or inconclusive. Potency means the concentration at half of the fitted maximal effect.

SMILES | HT1080 IDH1KD tx | HT1080NT lethal | KB-V1 cytotox | KB-3-1 cytotox | HepG2 viability | TGFb inhibitor
Sc1oc(-c2ccccc2)cc1C=Nc1ccccc1 | 11µM* | 7.9µM* | i | i | -3% | ?
CN(C)C=Nc1ncc2c([nH]c3ccccc32)c1C#N | -22% | -12% | 7.3µM* | ? | -15% | 18%
Cc1cc2sc3ccccc3c(=O)c2c(C)c1O | -18% | -1% | 18µM* | ? | 1% | -1%
COc1cccc(C(=O)Nc2sc3c(c2C#N)CCN(C(C)=O)C3)c1 | 2.9µM* | 2.6µM* | ? | 5.2µM* | -13% | ?
Cc1ccc(C)c(CNC(=O)C2CCCCN2S(=O)(=O)c2ccc(F)cc2)c1 (centres undefined) | / | / | i | i | -34% | -8%
CCn1c(=O)cc(OCC(=O)NCCc2cccc(C)c2)c2ccccc21 | -25% | -9% | ? | ? | -24% | -22%
CC(C)c1nc2ccccc2c2nnc(SCC(=O)NCc3ccco3)n12 | -29% | -2% | 4.1µM* | ? | -13% | 7%
CN(CC(=O)Nc1ccncc1)S(=O)(=O)c1ccc(Br)cc1 | -24% | -15% | 21µM* | i | -20% | 8%
COc1ccc(C(C)C)cc1S(=O)(=O)NCCc1c(C)[nH]c2ccc(C)cc12 | / | / | i | i | -52% | ?
CS(=O)(=O)c1cccc(C(=O)OCC(=O)c2ccc3c(c2)OCCO3)c1 | 16% | 13% | i | i | 0% | 12%
CC(=O)Nc1nonc1-c1nc2ccccc2n1Cc1nnc(C)o1 | 7% | -5% | ? | i | 1% | 5%
O=C(c1cn(Cc2ccccc2)nc1-c1ccccc1)N1CCN(c2ccccn2)CC1 | 16µM* | ? | ? | 10µM* | -23% | -12%
COc1ccc(-c2sc(N)nc2-c2ccccc2)cc1 | / | / | i | i | -22% | -6%
COc1ccc(Oc2cccc(Cl)c2CNC(=O)c2ccccc2C(=O)O)cc1 | 4% | -1% | i | i | 7% | 17%
CCc1ccc(N2C(=O)CSC23C(=O)N(Cc2ccc(C)cc2)c2ccccc23)cc1 (centres undefined) | / | / | 12µM* | ? | -12% | ?
COc1cccc(CNS(=O)(=O)c2ccc(N3CCCCS3(=O)=O)cc2)c1 | / | / | ? | ? | -21% | ?
COc1ccc(-c2ccc(C(=O)NCc3ccco3)c3occc23)c(C)c1 | ? | ? | ? | i | -20% | ?
CCOC(=O)N/N=C/c1cn(Cc2ccc(F)cc2)c2ccccc12 | 2% | ? | ? | ? | -53% | 2.2µM*
COc1ccc(-c2cc(C(F)F)n3ncc(C(=O)N4CCc5ccccc54)c3n2)cc1 | 2.9µM* | 3.3µM* | ? | i | 5% | 9%
CC(C)C(NC(=O)c1ccc(Cl)cc1Cl)C(=O)N1CCN(S(=O)(=O)c2ccccc2)CC1 (centres undefined) | -8% | -2% | i | i | 12% | 27%
CCOc1ccc(OCC)c(Nc2cc(C)nc3nc(-c4ccco4)nn23)c1 | / | / | i | i | -9% | -1%
CCc1nc(N2CCN(C(=O)CCl)CC2)c2c3c(sc2n1)CC(C)CC3 (centres undefined) | 21µM* | 21µM* | ? | ? | 18µM* | ?
Cc1ccc(/C=N\NC(=O)c2ccc(Cn3cc(Br)c([N+](=O)[O-])n3)o2)o1 | -7% | -17% | i | ? | 7% | -3%
CC1CCN(Cc2c(C(=O)N/N=C/c3ccc(C(F)(F)F)cc3)nnn2-c2nonc2N)CC1 | 26µM* | ? | i | i | -53% | ?
Cc1csc(SCC(=O)NCc2ccccc2)n1 | 9% | 7% | i | i | -1% | 1%
SMILES | HT1080 IDH1KD tx | HT1080NT lethal | KB-V1 cytotox | KB-3-1 cytotox | HepG2 viability | TGFb inhibitor
COc1ccc(-c2c(C)c3ccc(O)c(CN4CCN(CCO)CC4)c3oc2=O)cc1OC | / | / | i | i | -3% | 5%
NC(=O)c1nc(Nc2ccccc2)sc1NC(=O)c1ccccc1Br | / | / | i | i | -63% | 8%
COc1ccc(CNc2nc3c(c(=O)n(Cc4ccc(Br)cc4)c(=O)n3C)n2C)cc1 | ? | ? | 9.2µM* | ? | 1% | -5%
CCOC(=O)N1CCN(C(=O)C[C@@H]2C[C@@]3(C(=O)OC)CC(C)(C)CC=C3N(Cc3cccc4ccccc34)C2=O)CC1 | ? | ? | 18µM* | i | / | /
Cc1[nH]c2ccccc2c1/C=C/c1cnc2ccccc2n1 | / | / | i | i | -30% | -28%
O=C(NCCC1=CCCCC1)C1CCCN(S(=O)(=O)c2ccccc2)C1 (centres undefined) | 10% | -8% | 9.2µM* | i | -25% | -12%
COc1ccc(NC(=O)c2cc3c(=O)n(Cc4ccco4)ccc3nc2C)cc1 | / | / | / | / | -5% | -37%
CC(=O)Nc1ccc(Nc2ncnc3c2c(-c2ccccc2)cn3-c2ccc(C)c(Cl)c2)cc1 | / | / | / | / | -66% | ?
COc1cccc(NC(=O)CN(C)C(=O)Cc2cccc3ccccc23)c1 | 1% | 3% | i | i | -14% | 0%
COc1cccc(C(=O)N(Cc2cccnc2)c2nc3c(OC)ccc(C)c3s2)c1OC | / | / | i | i | -25% | ?
COc1ccc(C(=O)Nc2ccc(S(=O)(=O)Nc3nccnc3OC)cc2)cc1 | 1% | -2% | 18µM* | ? | -18% | 3%
CN1CCN(CC(=O)Nc2nc(-c3c[nH]c4ccccc34)cs2)CC1 | 21µM* | ? | i | i | -7% | -23%
CCCC(=O)NC1CCc2cc(OC)c(OC)c(OC)c2-c2ccc(OC)c(=O)cc21 (centres undefined) | ? | ? | 2.9µM* | 0.13µM* | -25% | ?
CC1=C(C#N)C(C)(C)C(C#N)=C(C)N1 | 0% | -4% | i | i | 1.1µM* | -1%
CCc1nnc(NC(=O)c2ccc(S(=O)(=O)N(CC)Cc3ccccc3)cc2)o1 | ? | -22% | ? | ? | 10% | -27%
